Laboratory results from PubChem BioAssay (NCI).
About 83,000 compounds went through this panel and 20% of them were active in at least one assay; those are over-represented in the sample as a whole.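 A percent growth of 40 corresponds to 60% growth inhibition; 0 means no net growth; -100 means all cells died. Active threshold: below 10.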 Active and inactive are the calls of the source.

Legend:
Assay in all cases: NCI-60 one-dose screen, 48 h (100 = growth as untreated, 0 = no growth, -100 = all killed)
Conditions in all cases: 10 µM unless noted
SR leukemia = system: SR leukemia
RPMI-8226 leukemia = system: RPMI-8226 leukemia
OVCAR-8 ovarian = system: OVCAR-8 ovarian
OVCAR-5 ovarian = system: OVCAR-5 ovarian
OVCAR-4 ovarian = system: OVCAR-4 ovarian
SK-OV-3 ovarian = system: SK-OV-3 ovarian
IGROV1 ovarian = system: IGROV1 ovarian
OVCAR-3 ovarian = system: OVCAR-3 ovarian
HS 578T breast = system: HS 578T breast
NCI/ADR-RES ovarian = system: NCI/ADR-RES ovarian
T-47D breast = system: T-47D breast
BT-549 breast = system: BT-549 breast
MDA-MB-435 melanoma = system: MDA-MB-435 melanoma
SW-620 colon = system: SW-620 colon
MCF7 breast = system: MCF7 breast
HCT-116 colon = system: HCT-116 colon
KM12 colon = system: KM12 colon
HCC-2998 colon = system: HCC-2998 colon

Measured: growth

COc1cccc2c1C(=O)c1c(O)c3c(c(O)c1C2=O)C[C@](O)(C(=O)CO)C[C@H]3O[C@@H]1C[C@@H](NC(=O)CCCCCN(C)C2(c3ccc(F)cc3)CC3CCC2C3)[C@H](O)[C@@H](C)O1 (stereo partly specified)
active: SR leukemia -45.7% | RPMI-8226 leukemia -35.4% | OVCAR-5 ovarian -51.6% | OVCAR-4 ovarian 0.206% | OVCAR-3 ovarian 5.02% | MDA-MB-435 melanoma -17.9% | SW-620 colon -74.9% | MCF7 breast -46.2% | HCT-116 colon -91.8% | KM12 colon -68.5%
inactive: OVCAR-8 ovarian 21.5% | SK-OV-3 ovarian 79.5% | IGROV1 ovarian 56% | HS 578T breast 57.6% | NCI/ADR-RES ovarian 80.2% | T-47D breast 86.3% | BT-549 breast 52%

O=[N+]([O-])c1cnc(N2CCN(CC3CC3)CC2)nc1N1CCN(CC2CC2)CC1
inactive: SR leukemia 115% | RPMI-8226 leukemia 100% | OVCAR-8 ovarian 104% | OVCAR-5 ovarian 92.2% | OVCAR-4 ovarian 95% | SK-OV-3 ovarian 111% | IGROV1 ovarian 90.6% | OVCAR-3 ovarian 98.6% | HS 578T breast 77.5% | NCI/ADR-RES ovarian 90.2% | T-47D breast 100% | BT-549 breast 88.9% | MDA-MB-435 melanoma 98.1% | SW-620 colon 90.9% | MCF7 breast 96.4% | HCT-116 colon 86% | KM12 colon 100%

CCNC(=O)Oc1ccc(/C(=C(\C)c2ccc(Cl)cc2)c2ccc(OCCN(CC)CC)cc2)cc1
active: SR leukemia -26.8% | RPMI-8226 leukemia -11.4% | SW-620 colon 2.28%
inactive: OVCAR-8 ovarian 64.8% | OVCAR-5 ovarian 85.9% | OVCAR-4 ovarian 40.5% | SK-OV-3 ovarian 61.5% | IGROV1 ovarian 49.2% | OVCAR-3 ovarian 53.9% | HS 578T breast 47.1% | NCI/ADR-RES ovarian 57.3% | T-47D breast 25.5% | BT-549 breast 68.8% | MDA-MB-435 melanoma 25% | MCF7 breast 16.5% | HCT-116 colon 38.6% | HCC-2998 colon 51% | KM12 colon 37.5%

O=C1/C(=C/c2ccc3c(c2)OCO3)SC(=S)N1CCc1ccc(O)cc1
inactive: SR leukemia 101% | RPMI-8226 leukemia 89.8% | OVCAR-8 ovarian 101% | OVCAR-5 ovarian 111% | OVCAR-4 ovarian 82.9% | SK-OV-3 ovarian 104% | IGROV1 ovarian 75.9% | OVCAR-3 ovarian 101% | HS 578T breast 96.7% | NCI/ADR-RES ovarian 97.4% | T-47D breast 59.2% | BT-549 breast 96.6% | MDA-MB-435 melanoma 94% | SW-620 colon 111% | MCF7 breast 112% | HCT-116 colon 101% | KM12 colon 86.3%

COc1ccc(-c2cc(Nc3ccnc(N4CCOCC4)n3)on2)cc1
active: OVCAR-3 ovarian -17.6% | MDA-MB-435 melanoma -30.2%
inactive: SR leukemia 31.1% | RPMI-8226 leukemia 25.2% | OVCAR-8 ovarian 37.2% | OVCAR-5 ovarian 46.6% | OVCAR-4 ovarian 62.1% | SK-OV-3 ovarian 43.2% | IGROV1 ovarian 43.1% | HS 578T breast 18.7% | NCI/ADR-RES ovarian 10.8% | T-47D breast 55.1% | BT-549 breast 57.1% | SW-620 colon 31.1% | MCF7 breast 24.4% | HCT-116 colon 12.7% | HCC-2998 colon 40.4% | KM12 colon 20.3%

CC(O)CN1CC(O)=C(c2nc3ccccc3s2)C1=N (stereo unspecified)
inactive: SR leukemia 93.1% | RPMI-8226 leukemia 101% | OVCAR-8 ovarian 116% | OVCAR-5 ovarian 93.9% | OVCAR-4 ovarian 106% | SK-OV-3 ovarian 113% | IGROV1 ovarian 99% | OVCAR-3 ovarian 117% | HS 578T breast 104% | NCI/ADR-RES ovarian 85.1% | T-47D breast 104% | BT-549 breast 109% | MDA-MB-435 melanoma 98.9% | SW-620 colon 108% | MCF7 breast 96.3% | HCT-116 colon 109% | KM12 colon 117%
active: HCC-2998 colon 8.02%

CN1CCN(c2ccc3nc(-c4ccc(OCCCCN5CCN(CCCCN6C(=O)c7cccc8cccc(c78)C6=O)CC5)cc4)[nH]c3c2)CC1
active: SR leukemia -68.4%
inactive: RPMI-8226 leukemia 26.3% | OVCAR-8 ovarian 22.6% | OVCAR-5 ovarian 116% | OVCAR-4 ovarian 80.5% | SK-OV-3 ovarian 89.3% | IGROV1 ovarian 58.5% | OVCAR-3 ovarian 76.1% | HS 578T breast 35.2% | NCI/ADR-RES ovarian 69.6% | T-47D breast 36.1% | BT-549 breast 47% | MDA-MB-435 melanoma 65.9% | SW-620 colon 84.2% | MCF7 breast 68.5% | HCT-116 colon 45.9% | KM12 colon 86.8%

O=c1c(F)cn(Cc2ccccc2CCl)c(=O)n1Cc1ccccc1CCl
active: SR leukemia -57.5% | RPMI-8226 leukemia -48.6% | OVCAR-8 ovarian -20.3% | OVCAR-5 ovarian -76.8% | OVCAR-4 ovarian -15.3% | IGROV1 ovarian -37.3% | OVCAR-3 ovarian -44.6% | HS 578T breast -3.05% | NCI/ADR-RES ovarian -9.91% | T-47D breast -49.5% | BT-549 breast -73.9% | MDA-MB-435 melanoma -67.1% | SW-620 colon -74.6% | MCF7 breast -47.7% | HCT-116 colon -56.9% | KM12 colon -16.2%
inactive: SK-OV-3 ovarian 10.3%

Cc1cc(N2CCSCC2)nc(NC2CCCC(Nc3ccnc4cc(Cl)ccc34)C2)n1 (stereo unspecified)
active: SR leukemia -54% | RPMI-8226 leukemia -52.6% | OVCAR-8 ovarian -20.9% | IGROV1 ovarian -16.1% | OVCAR-3 ovarian -38.4% | HS 578T breast -34.2% | NCI/ADR-RES ovarian 1.15% | T-47D breast -37.2% | BT-549 breast -60.2% | MDA-MB-435 melanoma -88.5% | SW-620 colon -60.8% | MCF7 breast -36.3% | HCT-116 colon -65.6% | HCC-2998 colon -58.3% | KM12 colon 8.04%
inactive: OVCAR-5 ovarian 29.7% | OVCAR-4 ovarian 16.8% | SK-OV-3 ovarian 34.8%

C#CCOc1ccc2ncnc(NCc3cccc(NC(=O)CCl)c3)c2c1
active: IGROV1 ovarian -68.1% [8.25 µM]
inactive: SR leukemia 15.7% [8.25 µM] | RPMI-8226 leukemia 21% [8.25 µM] | OVCAR-8 ovarian 17.2% [8.25 µM] | OVCAR-5 ovarian 55.3% [8.25 µM] | OVCAR-4 ovarian 31.6% [8.25 µM] | SK-OV-3 ovarian 83% [8.25 µM] | OVCAR-3 ovarian 24.2% [8.25 µM] | HS 578T breast 50.2% [8.25 µM] | NCI/ADR-RES ovarian 77.7% [8.25 µM] | T-47D breast 33.2% [8.25 µM] | BT-549 breast 46.6% [8.25 µM] | MDA-MB-435 melanoma 53.4% [8.25 µM] | SW-620 colon 19.9% [8.25 µM] | MCF7 breast 15.5% [8.25 µM] | HCT-116 colon 14.6% [8.25 µM] | HCC-2998 colon 99.7% [8.25 µM] | KM12 colon 59.7% [8.25 µM]

COc1ccc(CN2c3ccccc3Oc3ccccc32)cc1O
inactive: SR leukemia 17.4% | RPMI-8226 leukemia 14.1% | OVCAR-8 ovarian 35.6% | OVCAR-5 ovarian 91.5% | OVCAR-4 ovarian 55.1% | SK-OV-3 ovarian 31.3% | IGROV1 ovarian 45.3% | OVCAR-3 ovarian 18.6% | HS 578T breast 31.1% | NCI/ADR-RES ovarian 25.2% | T-47D breast 30.6% | BT-549 breast 39.9% | SW-620 colon 27% | MCF7 breast 27.3% | HCT-116 colon 13.7% | KM12 colon 20.9%
active: MDA-MB-435 melanoma 9.49%

C=C1C(=O)O[C@H]2[C@H]1CC/C(COC(=O)NCc1ccc(OC)c(OC)c1)=C\CC[C@@]1(C)O[C@@H]21
active: SR leukemia 6.13% | HCT-116 colon 7.17%
inactive: RPMI-8226 leukemia 25.1% | OVCAR-8 ovarian 47.9% | OVCAR-5 ovarian 85.1% | OVCAR-4 ovarian 42.3% | SK-OV-3 ovarian 101% | IGROV1 ovarian 61% | OVCAR-3 ovarian 19.9% | HS 578T breast 86.2% | NCI/ADR-RES ovarian 93.9% | T-47D breast 30.2% | BT-549 breast 75.2% | MDA-MB-435 melanoma 54.8% | SW-620 colon 14.1% | MCF7 breast 34.5% | KM12 colon 90.9%

O=c1oc2c(C(F)(F)F)cccc2cc1-c1csc(Nc2ccc(OCCF)cc2)n1
active: SR leukemia 6.43% | OVCAR-8 ovarian 4.22% | OVCAR-3 ovarian -21.4% | MDA-MB-435 melanoma -22.9% | HCT-116 colon -26.3% | KM12 colon 2.28%
inactive: RPMI-8226 leukemia 15.9% | OVCAR-5 ovarian 67.5% | OVCAR-4 ovarian 40.4% | SK-OV-3 ovarian 15.1% | IGROV1 ovarian 21.4% | HS 578T breast 22.7% | NCI/ADR-RES ovarian 17.5% | T-47D breast 71.1% | BT-549 breast 31.5% | SW-620 colon 26.1% | MCF7 breast 15.3%

COc1cc(-c2ccc3c(c2)NC(=O)/C3=C\c2ccc[nH]2)ccc1O
active: SR leukemia 8.9% | RPMI-8226 leukemia 6.57% | OVCAR-3 ovarian 9.59% | MCF7 breast 6.69% | HCC-2998 colon 1.36% | KM12 colon 1.34%
inactive: OVCAR-8 ovarian 18.5% | OVCAR-5 ovarian 48.2% | OVCAR-4 ovarian 52.4% | SK-OV-3 ovarian 30.7% | IGROV1 ovarian 26.3% | HS 578T breast 53.9% | NCI/ADR-RES ovarian 12.7% | T-47D breast 35.2% | BT-549 breast 46.5% | MDA-MB-435 melanoma 12.2% | SW-620 colon 28.8% | HCT-116 colon 14.1%

O=[N+]([O-])c1ccc(Nc2nc(NCCN3CCOCC3)ncc2[N+](=O)[O-])cc1
inactive: SR leukemia 107% | RPMI-8226 leukemia 100% | OVCAR-8 ovarian 99.5% | OVCAR-5 ovarian 98.6% | OVCAR-4 ovarian 85.4% | SK-OV-3 ovarian 93.4% | IGROV1 ovarian 81% | OVCAR-3 ovarian 102% | HS 578T breast 87.8% | NCI/ADR-RES ovarian 89.8% | T-47D breast 100% | BT-549 breast 89% | MDA-MB-435 melanoma 97.8% | SW-620 colon 89.1% | MCF7 breast 79.8% | HCT-116 colon 88.1% | KM12 colon 99%

CC/C=C\C[C@H](O)C/C=C1/C(=O)C=C[C@@]1(C)C/C=C\CCCC(=O)OC
inactive: SR leukemia 103% | RPMI-8226 leukemia 103% | OVCAR-8 ovarian 97.8% | OVCAR-5 ovarian 99.8% | OVCAR-4 ovarian 101% | SK-OV-3 ovarian 112% | IGROV1 ovarian 109% | OVCAR-3 ovarian 114% | HS 578T breast 103% | NCI/ADR-RES ovarian 94.8% | T-47D breast 98.2% | BT-549 breast 104% | MDA-MB-435 melanoma 106% | SW-620 colon 114% | MCF7 breast 92.8% | HCT-116 colon 94% | KM12 colon 102%

CN(Cc1cc(Cl)cc(Cl)c1O)Cc1cc(Cl)cc(Cl)c1O
inactive: SR leukemia 62.6% | RPMI-8226 leukemia 70.7% | OVCAR-8 ovarian 63.6% | OVCAR-5 ovarian 89.8% | OVCAR-4 ovarian 40.2% | SK-OV-3 ovarian 78.3% | IGROV1 ovarian 54.2% | OVCAR-3 ovarian 49.1% | HS 578T breast 92.8% | NCI/ADR-RES ovarian 62.4% | T-47D breast 76.4% | BT-549 breast 86.4% | MDA-MB-435 melanoma 68.2% | SW-620 colon 73.2% | MCF7 breast 67.6% | HCT-116 colon 58.9% | HCC-2998 colon 83.5% | KM12 colon 74.8%
